# According to ChEMBL document CHEMBL1961873, “Compounds: GSK PKIS; Assays: Nanosyn kinase panel” (2012):
# Columns and labels:
# [1] = target: T1, 3-phosphoinositide-dependent protein kinase 1 (Homo sapiens) (UniProt O15530); conditions: at 0.1 µM;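 also: values are mean inhibition of PDK1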
# T1 sequence (whole entry): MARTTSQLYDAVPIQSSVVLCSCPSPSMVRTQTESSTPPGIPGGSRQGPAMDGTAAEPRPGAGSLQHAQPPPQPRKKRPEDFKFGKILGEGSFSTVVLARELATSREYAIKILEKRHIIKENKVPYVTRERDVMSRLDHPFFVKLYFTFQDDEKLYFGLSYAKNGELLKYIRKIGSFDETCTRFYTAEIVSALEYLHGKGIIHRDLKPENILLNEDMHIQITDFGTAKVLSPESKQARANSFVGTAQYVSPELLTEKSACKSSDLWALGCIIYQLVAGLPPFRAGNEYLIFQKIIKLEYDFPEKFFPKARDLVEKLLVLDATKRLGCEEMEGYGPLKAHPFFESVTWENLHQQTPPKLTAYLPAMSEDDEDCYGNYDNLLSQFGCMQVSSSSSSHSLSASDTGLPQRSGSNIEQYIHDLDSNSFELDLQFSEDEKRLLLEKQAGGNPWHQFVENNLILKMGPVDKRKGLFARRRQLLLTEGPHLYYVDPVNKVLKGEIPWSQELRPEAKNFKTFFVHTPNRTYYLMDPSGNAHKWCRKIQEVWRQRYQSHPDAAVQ
# [2] = target: cAMP-dependent protein kinase catalytic subunit alpha (Homo sapiens) (UniProt P17612); conditions: at 0.1 µM
# [3] = target: cAMP-dependent protein kinase catalytic subunit alpha (Homo sapiens) (UniProt P17612); conditions: at 1 µM
# [4] = target: Protein kinase C alpha type (Homo sapiens) (UniProt P17252); conditions: at 0.1 µM
# [5] = target: Protein kinase C alpha type (Homo sapiens) (UniProt P17252); conditions: at 1 µM
# [6] = target: Protein kinase C beta type (Homo sapiens) (UniProt P05771); conditions: at 0.1 µM
# [7] = target: Protein kinase C beta type (Homo sapiens) (UniProt P05771); conditions: at 1 µM
# [8] = target: Protein kinase C eta type (Homo sapiens) (UniProt P24723); conditions: at 0.1 µM
# [9] = target: Protein kinase C eta type (Homo sapiens) (UniProt P24723); conditions: at 1 µM
# [10] = target: Protein kinase C gamma type (Homo sapiens) (UniProt P05129); conditions: at 0.1 µM;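 also: values are mean percent inhibition of PKC gamma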
# Chain of Protein kinase C eta type (Homo sapiens) (P24723 whole entry): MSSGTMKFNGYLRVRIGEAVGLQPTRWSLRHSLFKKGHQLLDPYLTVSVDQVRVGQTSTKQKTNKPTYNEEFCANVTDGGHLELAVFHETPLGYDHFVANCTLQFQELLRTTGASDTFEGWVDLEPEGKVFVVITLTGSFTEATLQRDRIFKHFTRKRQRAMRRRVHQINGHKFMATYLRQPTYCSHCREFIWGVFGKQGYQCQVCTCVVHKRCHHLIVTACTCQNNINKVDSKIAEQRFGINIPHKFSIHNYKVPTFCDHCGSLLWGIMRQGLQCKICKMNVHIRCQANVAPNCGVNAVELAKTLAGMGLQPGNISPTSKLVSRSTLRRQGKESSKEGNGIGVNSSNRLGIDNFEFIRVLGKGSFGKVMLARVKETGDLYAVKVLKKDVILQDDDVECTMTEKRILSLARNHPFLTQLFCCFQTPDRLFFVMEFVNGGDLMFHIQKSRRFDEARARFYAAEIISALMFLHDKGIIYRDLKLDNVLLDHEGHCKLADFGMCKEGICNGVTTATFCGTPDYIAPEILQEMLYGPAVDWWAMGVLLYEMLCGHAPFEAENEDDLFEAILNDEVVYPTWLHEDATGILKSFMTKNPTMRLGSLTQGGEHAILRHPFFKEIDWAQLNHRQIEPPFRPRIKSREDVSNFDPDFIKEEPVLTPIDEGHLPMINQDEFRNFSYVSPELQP
# Chain of Protein kinase C beta type (Homo sapiens) (P05771 2-671 limits assumed): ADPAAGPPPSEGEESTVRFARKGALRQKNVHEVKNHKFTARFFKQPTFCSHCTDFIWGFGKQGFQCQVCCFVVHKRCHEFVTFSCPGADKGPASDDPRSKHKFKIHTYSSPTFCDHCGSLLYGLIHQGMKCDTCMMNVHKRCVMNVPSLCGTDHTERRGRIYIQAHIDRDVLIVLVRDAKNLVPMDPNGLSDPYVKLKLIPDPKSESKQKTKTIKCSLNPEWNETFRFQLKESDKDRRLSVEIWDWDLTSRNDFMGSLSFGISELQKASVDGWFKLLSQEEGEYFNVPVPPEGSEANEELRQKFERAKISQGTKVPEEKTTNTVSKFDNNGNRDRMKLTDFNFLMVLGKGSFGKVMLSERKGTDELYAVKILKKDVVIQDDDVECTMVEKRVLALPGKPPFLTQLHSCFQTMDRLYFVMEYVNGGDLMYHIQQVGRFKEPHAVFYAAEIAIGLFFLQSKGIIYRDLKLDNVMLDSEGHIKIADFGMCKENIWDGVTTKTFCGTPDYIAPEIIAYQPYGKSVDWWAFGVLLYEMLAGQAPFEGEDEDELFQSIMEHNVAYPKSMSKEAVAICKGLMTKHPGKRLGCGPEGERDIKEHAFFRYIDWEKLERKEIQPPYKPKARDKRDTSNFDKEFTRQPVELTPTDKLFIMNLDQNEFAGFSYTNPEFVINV
Structure (SMILES),inhibition [1],inhibition [2],inhibition [3],inhibition [4],inhibition [5],inhibition [6],inhibition [7],inhibition [8],inhibition [9],inhibition [10]
COC(=O)c1sc(-n2cnc3cc(OC)c(OC)cc32)cc1OCc1ccccc1C(F)(F)F,1.42%,1.59%,0.74%,0.62%,1.49%,-0.94%,0.17%,2.15%,0.99%,3.39%
O=C(Nc1n[nH]c2cc(-c3ccc(F)cc3)ccc12)C1CC1,1.87%,1.56%,5.1%,0.82%,2.18%,2.92%,6.56%,3.22%,6.59%,3.26%
CNC(=O)c1cccc(C#Cc2cncnc2Nc2ccc(OCc3cccc(F)c3)c(Cl)c2)c1,1%,1.13%,0.28%,-0.17%,0.64%,0.07%,1.77%,1.23%,-0.12%,0.99%
CCOc1ccc2c(-c3ccnc(Nc4cccc(C(F)(F)F)c4)n3)cnn2n1,-2.03%,1.32%,1.22%,0.95%,0.74%,0.58%,0.67%,0.98%,-0.29%,4.45%
CS(=O)(=O)CCNCc1ccc(-c2ccc3ncnc(Nc4ccc(OCc5ccccc5)c(C(F)(F)F)c4)c3c2)o1,-0.19%,1.37%,1.5%,0.59%,0.28%,0.21%,1.23%,4.55%,5.11%,2.66%
CCn1c(-c2nonc2N)nc2ccccc21,2.81%,3.16%,18.5%,0.44%,5.52%,12.7%,46.5%,20.8%,67.6%,3.92%
COC(=O)Nc1nc2ccc(Oc3ccc(NC(=O)Nc4cccc(Cl)c4)cc3)cc2[nH]1,-0.86%,2.12%,0.79%,0.15%,-0.86%,-1.37%,-5.17%,0.84%,-0.24%,0.84%
CS(=O)(=O)CCNCc1coc(-c2ccc3ncnc(Nc4ccc(OCc5ccccc5)cc4)c3c2)c1,6.29%,1.59%,2.39%,0.46%,1.78%,0.47%,-1%,4.58%,3.63%,-2.12%
Clc1ccc(-c2nn3ncccc3c2-c2ccnc(Nc3ccccc3)n2)cc1,0.53%,1.67%,2.52%,1.23%,-0.09%,0.65%,1.93%,-0.59%,-0.77%,-1.17%
COc1cccc(-n2ncc3c(N/N=C/c4ccc(F)cc4)ncnc32)c1,0.01%,1.66%,3.69%,0.47%,1.43%,1.01%,0.97%,3.28%,2.58%,0.86%
CN1CCC(n2cnc(-c3ccc(F)cc3)c2-c2ccnc(N)n2)CC1,3.73%,3.06%,7.95%,1.23%,10.6%,0.83%,7.02%,3.71%,4.79%,0.37%
COc1ccc(-c2oc3ncnc(N)c3c2-c2ccc(NC(=O)Nc3cc(C(F)(F)F)ccc3F)cc2)cc1,1.13%,3.34%,4.14%,0.71%,1.62%,3.38%,6.16%,6.58%,5.99%,1.64%
CC1=C(C(=O)Nc2cc(Cl)c3[nH]ncc3c2)C(c2ccc(C(F)(F)F)cc2)CC(=O)N1 (stereo not given),1.84%,21.8%,71%,0.91%,1.52%,0.15%,2.02%,5.7%,39.1%,3.92%
CCn1c(-c2nonc2N)nc2cnc(Oc3cccc(NC(=O)c4ccc(N(C)C)cc4)c3)cc21,1.22%,19.6%,70.5%,0.56%,7.8%,16.7%,53.6%,43.6%,88%,3.96%
NC(=O)c1sc(-n2cnc3ccc(C(F)(F)F)cc32)cc1OCc1ccccc1Br,2.61%,3.12%,6.29%,0.78%,1.26%,-0.05%,1.5%,-0.93%,1.21%,-0.86%
NS(=O)(=O)c1ccc(N/N=C2\C(=O)Nc3ccc4ncccc4c32)cc1,20.8%,1.4%,3.13%,0.41%,3.78%,-0.44%,-0.03%,2.36%,3.07%,0.51%
CCn1c(-c2nonc2N)nc2c(C#CC(C)(C)O)ncc(OC3CCNCC3)c21,2.52%,62.4%,89.9%,3.68%,30.4%,41.8%,73.2%,89.7%,99.9%,35.1%

Structure (SMILES),inhibition [1],inhibition [2],inhibition [3],inhibition [4],inhibition [5],inhibition [6],inhibition [7],inhibition [8],inhibition [9],inhibition [10]
CCNC(=O)O[C@H]1CN[C@H](C#Cc2cc3ncnc(Nc4ccc(OCc5cccc(F)c5)c(Cl)c4)c3s2)C1,4.86%,1.62%,1.22%,0.4%,1.1%,0.61%,-2.05%,3.54%,-2.11%,-1.05%
Fc1ccc(-c2cc(-c3c[nH]nc3-c3ccccn3)ccn2)cc1,0.78%,1.9%,2.54%,0.45%,0.88%,1.93%,3.1%,4.28%,6.6%,-0.18%
COc1ccc(CNC(=O)c2ccc(-c3cc(-c4nnc(C)o4)ccc3C)cc2)cc1,1.94%,3.14%,3.15%,0.19%,0.76%,6.66%,9.43%,-0.12%,4.73%,3.1%
COc1ccc2c(-c3ccnc(Nc4cccc(OC(F)(F)F)c4)n3)cnn2n1,1.72%,1.61%,3.17%,1.34%,12.7%,0.08%,3.07%,6.47%,6.9%,5.4%
[O-][S+]1CCN(Cc2ccc(-c3ccc4ncnc(Nc5ccc(OCc6cccc(F)c6)c(Cl)c5)c4c3)o2)CC1,4.4%,2.27%,3.13%,1.17%,1.29%,-0.91%,1.67%,2.12%,4.25%,3.03%
Fc1ccc(-c2nn3ccccc3c2-c2ccncc2)cc1,0.82%,2.55%,16%,0.75%,3.12%,8.61%,37.8%,1.31%,3.71%,-2.68%
COc1ccc2[nH]c3c4[nH]c5ccc(OC)cc5c4c4c(c3c2c1)C(=O)NC4=O,29.8%,4.03%,17.2%,4.27%,28.7%,1.55%,8.91%,3.82%,19.5%,4.07%
c1cc(-c2cnn3nc(N4CCOCC4)ccc23)nc(NC2CC2)n1,4.31%,1.21%,1.42%,1.17%,6.27%,-0.45%,-0.77%,2.39%,2.99%,6.1%
CCc1nn2ncccc2c1-c1ccnc(NC2CC2)n1,1.73%,0.78%,1.73%,0.35%,1.73%,1.02%,2.65%,0.47%,0.53%,0.95%
Cc1ccc2c(-c3ccnc(Nc4ccccc4)n3)c(-c3ccc(F)cc3)nn2n1,2.18%,1.83%,4.25%,1.15%,11.3%,1.13%,6.49%,0.7%,1.97%,2.27%
COc1cc2ncn(-c3cc(OCc4ccccc4C(F)(F)F)c(C(=O)N(C)C)s3)c2cc1OC,1.17%,0.88%,0.93%,-0.03%,0.21%,0.35%,-0.32%,1.66%,0.73%,-1.33%
N#Cc1c(NC(=O)c2ccc(F)cc2)sc2c1CCCC2,0.85%,1.5%,2.64%,0.43%,-0.26%,-1.4%,2.12%,3.5%,2.09%,0.54%
COc1cc2c(cc1Nc1nc(Nc3ccsc3C(N)=O)c3cc[nH]c3n1)N(C(=O)CN(C)C)CCC2(C)C,2.56%,2.98%,8.67%,4.21%,34.3%,2.16%,3.73%,6.04%,9.1%,8.05%
CC(C)COC(=O)c1ccc2c(c1)/C(=C/Nc1ccc(S(N)(=O)=O)cc1)C(=O)N2,19.6%,6.49%,11.8%,1.15%,7.21%,3.19%,5.57%,-1.68%,1.97%,-1.87%
O=S(=O)(CCNCc1ccc(-c2ccc3ncnc(Nc4ccc(OCc5cccc(F)c5)c(Cl)c4)c3c2)o1)c1ccccc1,0.78%,2.48%,6.82%,1.39%,2.12%,0.95%,2.13%,4.07%,3.1%,1.93%
CN(C)CCOc1ccc(-c2nc(-c3ccncc3)c(-c3ccc4c(c3)CC/C4=N\O)[nH]2)cc1,0.77%,1.46%,4.29%,0.58%,1.61%,1.27%,11.9%,1.48%,3.32%,1.85%
